# Compounds with a hit are over-represented: about 7.9% of the library has one in this group of screens.
# KB-V1 cytotox = KB-V1 MDR subline cytotoxicity | AID 1347076 | hit rate 3.4% among 400,000 | KB-V1 MDR cells viability, CellTiter-Glo, 72 h | Potency, µM (highest dose often 46.1 µM), most hits filed as cytotoxic; further: on the % scale 0 is the no-effect control and ±100 the full control effect; nearly all actives have a fitted effect of over 60% in size
#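 Drug-selected KB-V1 cells, grown in DMEM lacking phenol red with 10% FBS, receive compound titrations; after three days at 37 degrees C, surviving cell ATP is quantified by CellTiter-Glo luminescence and responses normalized and curve-fitted.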
# HT1080NT lethal = kills 2HG-producing HT-1080-NT fibrosarcoma cells; HT-1080-NT fibrosarcoma viability, CellTiter-Glo ATP luminescence, 48 h; Potency, µM (series often up to 46.1 µM), for inactives: at the highest dose activity, negative = less viability, most hits filed as cytotoxic; hit rate 1.6% among 360,000; AID 686970;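 further: NT is the 2HG producing partner of a matched IDH1 knockdown line; 0% = DMSO-treated cells and -100% = media-only wells without cells; nearly all actives have a fitted effect of over 55% in size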
#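 Compounds were tested in concentration-response format on HT-1080-NT cells for 48 hours at 37 degrees C. Cell viability came from CellTiter-Glo luminescence; curves were classified by r2, response magnitude and activity.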
# HT1080 IDH1KD tx = HT-1080 IDH1 knockdown cell toxicity (counter line) | HT-1080 IDH1 knockdown viability, ATP luminescence, 48 h | Potency, µM (highest dose often 46.1 µM), inactives show at the top dose activity, negative = toxicity, usual class: cytotoxic | hit rate 2% among 360,000 | AID 686971;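 further: 0% = DMSO wells and -100% = cell-free medium wells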
#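 CellTiter-Glo luminescence after 48 h compound exposure at 37 degrees C of IDH1-knockdown HT-1080 cells in 5% FBS RPMI. %Activity scaled between DMSO wells and cell-free media wells, with curves fitted and assigned curve classes.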
# KB-3-1 tox = KB-3-1 parental cell cytotoxicity. KB-3-1 viability, CellTiter-Glo ATP luminescence, 72 h. Potency, µM (titrated, usually from 46.1 µM), most hits filed as cytotoxic. hit rate 1.4% among 400,000; further: on the % scale 0 is the no-effect control and ±100 the full control effect; nearly all actives have a fitted effect of over 60% in size
#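 Parental KB-3-1 viability, qHTS format: 72 h compound exposure, 37 °C; CellTiter-Glo; media-only wells and DMSO plates as controls; concentration-effect fits on corrected data.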
# SW480 rereplic = inducers of DNA re-replication in SW480 colon cancer cells. SW480 DNA re-replication, Hoechst DNA content imaging, 48 h. AID 624297. Potency, µM (highest dose often 46.1 µM), for the others: at the highest dose re-replication activation, usual class: activators. hit rate 1.8% among 340,000; further: % of control where 0% means no effect; nearly all actives have a fitted effect of over 55% in size
#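 Cells (250 per well) received 23 nL compound or DMSO by pin tool and were kept 48 hr at 37 C, 5% CO2. Nuclei were then stained with Hoechst for 40 min and scanned for DNA content.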
# MCF10A rerep = DNA re-replication induction in MCF 10a cells; MCF 10A DNA re-replication, Hoechst nuclear intensity, 48 h; Potency, µM (doses to about 46.1 µM), for the others: at the top dose activity, positive = re-replication, most hits filed as activators; hit rate 2.9% among 350,000; AID 624296; further: % of control where 0% means no effect; nearly all actives have a fitted effect of over 50% in size
# Starred values were filed as active, the others as inactive; i = inactive; ? = inconclusive; / = no result shown; [ ] = remark or other dose. The call rests on the fitted dose curve; in most records, active means well fitted curve in the direction sought with a large enough effect; inconclusive means small, poorly fitted or top-dose-only effect, or another doubt; inactive means no such curve, though single readings can be large; an effect the other way counts as inactive or inconclusive. Potency means the concentration at half of the fitted maximal effect.
SMILES,KB-V1 cytotox,HT1080NT lethal,HT1080 IDH1KD tx,KB-3-1 tox,SW480 rereplic,MCF10A rerep
O=C(CC(c1cccs1)N1Cc2ccccc2C1=O)Nc1ccc(F)c(Cl)c1 (centres undefined),?,/,/,i,/,/
Cc1ccn2c(Nc3ccc4c(c3)OCCO4)c(-c3ccccc3O)nc2c1,i,/,/,i,/,/
O=[N+]([O-])c1cc(/C=N/n2cnnc2)ccc1N1CCCC1,2.6µM*,-3%,5%,i,-169%,0%
CCOc1ccc(C(=O)OCc2cc(=O)n3nc(C4CC4)sc3n2)cc1,i,/,/,i,/,/
N=c1oc2cc(O)ccc2cc1C(=O)Nc1ccc(Cl)cc1,i,-4%,?,?,2.6µM*,1.6µM*
COC(=O)c1[nH]c2ccc(C)cc2c1NC(=O)c1ccccc1[N+](=O)[O-],16µM*,4%,7%,i,-5%,?
CSCCC(NC(=O)COc1ccccc1)C(=O)NC1CCC(C)CC1 (centres undefined),8.2µM*,5%,-2%,i,-2%,14%
Cc1ccc(NC(=O)C2CCN(S(=O)(=O)c3c(C)noc3C)CC2)c(C)c1,i,/,/,i,/,/
N#Cc1c(-c2ccc(Cl)cc2)cc(-c2cccs2)nc1SCC(=O)O,i,-1%,-24%,i,5%,23µM*
Cc1cccc(N2CCN(C(=O)c3cn(C4CCCCC4)c(=O)c4c3c3ccccc3n4C)CC2)c1C,i,/,/,i,/,/
CCN(CC)S(=O)(=O)c1ccc2c(c1)nc(CN(C)C(=O)Nc1ccc(F)cc1)n2C,i,/,/,i,/,/
CC1(C(=O)Nc2ccc(Cl)c(Cl)c2)CCN1Cc1cc2ccccc2o1 (centres undefined),i,18%,2%,i,/,/
CCCNC(=O)C1(C)CCN(C(=O)C2(c3ccc(Cl)cc3)CCCC2)C1 (centres undefined),i,11%,1%,i,/,/
CN(CC(=O)Nc1ccc(Cl)c(C(F)(F)F)c1)C(=O)c1ccc(S(=O)(=O)N2CCOCC2)cc1,?,-24%[9.24 µM],10µM*,8.2µM*,?,5.8µM*
C#CCN(C[C@@H]1[C@@H](OC(=O)NCc2ccc(OC)c(OC)c2)[C@@H](OC(=O)NCc2ccc(OC)c(OC)c2)Cn2c(=O)ccc(=O)n21)S(=O)(=O)c1ccc(C)cc1,i,9.2µM*,21µM*,?,/,/
O=C1N[C@@H](c2ccccc2)COC(=O)[C@@H](Cc2ccc(F)cc2)C/C=C\C[C@H]1CC(=O)N(CCO)Cc1ccccc1,?,?,?,21µM*,?,?
CCCNC(=O)c1cccc(S(=O)(=O)N2CC3(C)CC2CC(C)(C)C3)c1 (centres undefined),2.1µM*,-8%,-13%,i,1%,6%
COc1ccc(-c2cc3ccccc3oc2=O)cc1NC(=O)c1ccc(Br)o1,i,-13%,-29%,i,26%,25%
COC(CN(C(=O)CCl)C(C(=O)NC1CCCCC1)c1ccccc1C)OC (centres undefined),?,18µM*,?,?,?,?
CCCCNC(=O)c1ccc2c(=O)n(Cc3ccc(OC)cc3)c(=O)[nH]c2c1,i,/,/,i,/,/
CCCCn1c(N)c(C(=S)NC(=O)CC(C)(C)C)c(=O)n(C)c1=O,?,?,?,?,7%,21µM*
Cc1ccc(NC(=O)/C=C/c2cccs2)c([N+](=O)[O-])c1,5.8µM*,?,-22%,?,21µM*,?
Nc1c(C(=O)NCc2ccc(F)cc2)c2nc3ccccc3nc2n1CCCN1CCOCC1,?,?,?,?,3.7µM*,?
Cc1ccc(CNC(=O)Cn2c(=O)cc(C(F)(F)F)c3c(C)nn(C)c32)cc1,i,/,/,i,/,/
O=C1CCn2c1c(O)c1ccccc1c2=O,?,-6%,-2%,?,6%,-5%
SMILES,KB-V1 cytotox,HT1080NT lethal,HT1080 IDH1KD tx,KB-3-1 tox,SW480 rereplic,MCF10A rerep
CCOc1ccc(OCC)c(S(=O)(=O)N2CCN(c3cccc(C)c3C)CC2)c1,?,/,/,i,/,/
CCCOc1ccc(F)cc1-c1cc(C(=O)NCCOC)[nH]n1,i,?,25%,i,/,/
COc1ccc(Cl)cc1C(=O)Nc1ccc2oc(-c3ccc(C(C)(C)C)cc3)nc2c1,i,/,/,i,/,/
O=C(Nc1nc(-c2cc(Cl)sc2Cl)cs1)c1cccs1,?,?,12µM*,?,18%,8.2µM*
COCCNc1nc(NCc2ccc(C)cc2C)c2sccc2n1,i,-11%,-29%,i,/,/
NS(=O)(=O)c1ccc(N=Nc2ccc(O)c3ncccc23)cc1,i,?,23µM*,?,?,?
N#Cc1ccccc1NC(=O)COC(=O)/C=C/c1cn(-c2ccccc2)nc1-c1ccc(Cl)cc1,i,-1%,1%,23µM*,1%,-5%
C=CCN1/C(=C(\C#N)C2=NS(=O)(=O)c3ccccc32)N(C)c2ccccc21,i,13µM*,7.1µM*,i,?,2%
CC(=O)c1cccc(-c2ccnc3c2CC(C(=O)NCc2cccs2)O3)c1 (centres undefined),2.3µM*,?,?,1µM*,/,/
COc1ccccc1C(=O)NCC(=O)N1CC=C(c2ccccc2)CC1,16µM*,-9%,0%,?,-6%,-2%
CCCCCCN1CCN(C2CN(Cc3cn(Cc4ccccc4)nn3)S(=O)(=O)C2)CC1 (centres undefined),i,1%,0%,i,/,/
COc1cc(C2CC(=O)Nc3c2c(C)nn3-c2nncc(-c3ccccc3)n2)cc(OC)c1OC (centres undefined),i,/,/,i,/,/
Cc1csc(Sc2nc3c(c(=O)[nH]c(=O)n3C)n2CCCc2ccccc2)n1,4.1µM*,-1%,-1%,?,-15%,9%
CCOc1ccc(NC(=O)c2sc3nc4c(cc3c2N)CN(Cc2ccccc2)CC4)cc1,i,/,/,i,/,/
Cc1ccc(Cn2c(=O)n(Cc3ccc(C(=O)NC4CCN(Cc5ccccc5)CC4)cc3)c(=O)c3ccccc32)cc1,i,/,/,i,/,/
CCOC(=O)c1cnc(-n2nc(C)cc2C)nc1NC1CCCCC1,8.2µM*,?,-15%,?,?,21µM*
COC(=O)CC1(C(=O)OC)Oc2ccc(Br)cc2C(=O)N1c1cc(Cl)c(Cl)cc1Cl (centres undefined),10µM*,?,-28%,?,?,-8%
CCCCn1c(SCC(=O)NC2CC2)nc2cc(C(=O)OC)ccc2c1=O,i,9%,3%,i,/,/
O=C(Nc1ccc(S(=O)(=O)NCc2cccnc2)cc1)c1ccccc1Cl,i,1%,-9%,i,2%,20%

# Source: PubChem BioAssay (National Center for Advancing Translational Sciences (NCATS))
